Holding throughout (test): DAPPL (digital affinity profiling via proximity ligation, sequencing); 10 mM Tris-HCl pH 7.5, 50 mM NaCl, 1 mM DTT, 4% glycerol, room temperature, 30 min; GST-TFs on glutathione beads, 16-mer random dsDNA library, 0.1% formaldehyde crosslink after washing; high values mean tight binding
For one assay, the target named is T1, FEV (Homo sapiens, UniProt Q99581 1-238).
T1 sequence: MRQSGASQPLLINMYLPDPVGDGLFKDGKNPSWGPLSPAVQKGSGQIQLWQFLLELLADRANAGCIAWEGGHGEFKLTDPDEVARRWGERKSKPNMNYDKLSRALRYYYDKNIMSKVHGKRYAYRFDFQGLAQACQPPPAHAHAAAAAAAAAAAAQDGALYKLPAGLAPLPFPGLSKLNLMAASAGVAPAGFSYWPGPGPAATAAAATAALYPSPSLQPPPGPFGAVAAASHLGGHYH
The note with it: protein: recombinant; tags: N-terminal GST; dsDNA, one strand shown. The method, boiled down: (§1)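 Yeast served to express human transcription factors as GST fusions, which were then captured on glutathione beads and labelled with DNA barcodes. Pooled with a tag-only sample, they were incubated with 200 nmole of a 16-mer random double-stranded DNA library for 30 min at room temperature in Tris/NaCl/DTT/glycerol buffer, washed, crosslinked with 0.1% formaldehyde, ligated by proximity, amplified by PCR and sequenced. Dividing each hexamer's read frequency for a factor by its frequency for the tag-only sample gives the binding signal.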

In another assay the target is ETV5 (Homo sapiens, UniProt P41161 1-510). The note with it: protein: recombinant; tags: N-terminal GST; dsDNA, one strand shown. A digest of the protocol:
as §1

A further assay addresses HSF1 (Homo sapiens, UniProt Q00613 1-529). The note with it: protein: recombinant; tags: N-terminal GST; chain copies: 3; dsDNA, one strand shown. The method, boiled down:
as §1

The next assay addresses T2, SPIC (Homo sapiens, UniProt Q8N5J4 1-248).
T2 sequence: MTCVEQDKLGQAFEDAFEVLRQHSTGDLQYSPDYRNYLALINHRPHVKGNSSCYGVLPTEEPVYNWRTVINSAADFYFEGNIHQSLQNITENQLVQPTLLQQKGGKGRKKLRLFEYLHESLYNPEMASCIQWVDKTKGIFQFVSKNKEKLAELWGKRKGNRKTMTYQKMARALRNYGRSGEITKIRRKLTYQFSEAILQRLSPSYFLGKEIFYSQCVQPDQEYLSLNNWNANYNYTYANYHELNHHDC
Conditions: protein: recombinant; tags: N-terminal GST; dsDNA, one strand shown. The method, boiled down:
as §1

The target in the next assay is ELF4 (Homo sapiens, UniProt Q99607 1-663). Conditions: protein: recombinant; tags: N-terminal GST; dsDNA, one strand shown. The method, boiled down:
as §1

A further assay concerns the target T3, ELK4 (Homo sapiens, UniProt P28324-2 1-405).
T3 sequence: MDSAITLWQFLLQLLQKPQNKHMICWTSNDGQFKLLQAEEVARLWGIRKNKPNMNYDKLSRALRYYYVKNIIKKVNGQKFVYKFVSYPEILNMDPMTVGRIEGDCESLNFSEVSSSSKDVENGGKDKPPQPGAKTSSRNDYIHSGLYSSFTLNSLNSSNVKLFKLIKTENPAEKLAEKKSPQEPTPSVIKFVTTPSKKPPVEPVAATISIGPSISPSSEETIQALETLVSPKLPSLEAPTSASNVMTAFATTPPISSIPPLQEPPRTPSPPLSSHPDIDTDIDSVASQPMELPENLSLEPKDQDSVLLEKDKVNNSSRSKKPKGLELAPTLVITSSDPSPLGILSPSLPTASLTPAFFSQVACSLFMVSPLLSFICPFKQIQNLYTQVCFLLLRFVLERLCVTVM
The note with it: protein: recombinant; tags: N-terminal GST; dsDNA, one strand shown. A digest of the protocol: as §1

Another assay has as its target T4, ETV2 (Homo sapiens, UniProt O00321 1-342).
T4 sequence: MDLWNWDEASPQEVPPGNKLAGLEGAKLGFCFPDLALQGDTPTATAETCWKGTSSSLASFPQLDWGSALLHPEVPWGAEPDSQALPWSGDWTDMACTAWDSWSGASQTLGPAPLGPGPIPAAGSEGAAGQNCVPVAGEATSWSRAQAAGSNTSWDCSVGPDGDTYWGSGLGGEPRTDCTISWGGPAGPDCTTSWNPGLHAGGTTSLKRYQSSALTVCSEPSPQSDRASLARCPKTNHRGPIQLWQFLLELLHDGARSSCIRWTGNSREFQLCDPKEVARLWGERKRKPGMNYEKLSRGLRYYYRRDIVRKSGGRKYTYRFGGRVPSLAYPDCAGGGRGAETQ
Conditions: protein: recombinant; tags: N-terminal GST; dsDNA, one strand shown. The method, boiled down:
as §1

The target of another assay is T5, ELF3 (Homo sapiens, UniProt P78545 1-371).
T5 sequence: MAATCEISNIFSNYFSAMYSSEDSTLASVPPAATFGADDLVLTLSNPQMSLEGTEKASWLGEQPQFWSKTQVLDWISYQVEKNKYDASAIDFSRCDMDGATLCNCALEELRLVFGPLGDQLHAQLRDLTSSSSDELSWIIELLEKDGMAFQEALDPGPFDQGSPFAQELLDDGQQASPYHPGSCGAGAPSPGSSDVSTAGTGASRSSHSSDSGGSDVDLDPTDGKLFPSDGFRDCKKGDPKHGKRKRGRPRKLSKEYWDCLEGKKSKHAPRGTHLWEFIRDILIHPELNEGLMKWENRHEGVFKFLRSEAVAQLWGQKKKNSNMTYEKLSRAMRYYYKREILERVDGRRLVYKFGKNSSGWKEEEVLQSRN
The note with it: protein: recombinant; tags: N-terminal GST; dsDNA, one strand shown. The method, boiled down: as §1

The next assay has as its target CRX (Homo sapiens, UniProt O43186 1-299). Conditions: protein: recombinant; tags: N-terminal GST; dsDNA, one strand shown. The method, boiled down:
as §1

The target in another assay is ETV1 (Homo sapiens, UniProt P50549 1-477). The note with it: protein: recombinant; tags: N-terminal GST; dsDNA, one strand shown. The method, boiled down:
as §1

A further assay concerns the target T6, ERF (Homo sapiens, UniProt P50548 1-548).
T6 sequence: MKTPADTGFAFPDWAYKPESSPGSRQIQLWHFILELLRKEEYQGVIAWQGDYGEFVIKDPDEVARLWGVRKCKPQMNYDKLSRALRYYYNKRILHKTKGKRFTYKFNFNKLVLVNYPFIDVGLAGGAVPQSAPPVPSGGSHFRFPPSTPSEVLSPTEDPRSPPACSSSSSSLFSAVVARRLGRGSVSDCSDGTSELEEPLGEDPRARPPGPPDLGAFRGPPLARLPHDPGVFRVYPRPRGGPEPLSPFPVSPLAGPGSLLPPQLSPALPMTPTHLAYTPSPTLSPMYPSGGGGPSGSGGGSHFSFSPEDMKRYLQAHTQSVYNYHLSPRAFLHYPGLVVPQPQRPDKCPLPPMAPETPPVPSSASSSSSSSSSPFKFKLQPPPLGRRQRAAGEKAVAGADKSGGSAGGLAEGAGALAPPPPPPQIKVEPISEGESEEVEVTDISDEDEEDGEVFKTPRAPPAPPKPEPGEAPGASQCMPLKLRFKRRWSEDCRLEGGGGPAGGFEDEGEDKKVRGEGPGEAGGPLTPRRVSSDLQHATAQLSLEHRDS
The note with it: protein: recombinant; tags: N-terminal GST; dsDNA, one strand shown. The method, boiled down:
as §1

A further assay has as its target T7, ETV3L (Homo sapiens, UniProt Q6ZN32 1-361).
T7 sequence: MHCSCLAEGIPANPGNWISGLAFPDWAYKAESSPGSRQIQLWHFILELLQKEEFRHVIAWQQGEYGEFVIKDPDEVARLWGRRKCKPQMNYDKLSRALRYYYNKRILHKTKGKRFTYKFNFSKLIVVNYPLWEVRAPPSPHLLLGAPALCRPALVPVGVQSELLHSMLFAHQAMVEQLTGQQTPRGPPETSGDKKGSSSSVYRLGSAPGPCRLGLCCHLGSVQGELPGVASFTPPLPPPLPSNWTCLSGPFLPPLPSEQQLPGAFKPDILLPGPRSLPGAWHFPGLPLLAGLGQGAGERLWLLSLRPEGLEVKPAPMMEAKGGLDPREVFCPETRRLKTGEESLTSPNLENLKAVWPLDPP
Conditions: protein: recombinant; tags: N-terminal GST; dsDNA, one strand shown. The method, boiled down:
as §1

The target in the next assay is T8, ETS2 (Homo sapiens, UniProt P15036 1-469).
T8 sequence: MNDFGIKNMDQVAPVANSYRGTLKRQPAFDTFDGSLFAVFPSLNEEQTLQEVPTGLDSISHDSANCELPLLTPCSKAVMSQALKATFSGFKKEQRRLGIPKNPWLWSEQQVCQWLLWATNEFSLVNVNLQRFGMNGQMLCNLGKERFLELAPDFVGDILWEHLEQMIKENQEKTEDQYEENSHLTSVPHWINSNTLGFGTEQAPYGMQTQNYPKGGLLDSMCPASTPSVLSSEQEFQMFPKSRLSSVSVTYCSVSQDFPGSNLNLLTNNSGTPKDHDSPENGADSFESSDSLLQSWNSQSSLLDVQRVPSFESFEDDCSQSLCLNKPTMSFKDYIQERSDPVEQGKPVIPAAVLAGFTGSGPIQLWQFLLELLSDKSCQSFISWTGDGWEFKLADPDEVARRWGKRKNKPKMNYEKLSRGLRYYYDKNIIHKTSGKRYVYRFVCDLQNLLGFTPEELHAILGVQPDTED
The note with it: protein: recombinant; tags: N-terminal GST; dsDNA, one strand shown. The method, boiled down: as §1

A further assay addresses T9, SPDEF (Homo sapiens, UniProt O95238 1-335).
T9 sequence: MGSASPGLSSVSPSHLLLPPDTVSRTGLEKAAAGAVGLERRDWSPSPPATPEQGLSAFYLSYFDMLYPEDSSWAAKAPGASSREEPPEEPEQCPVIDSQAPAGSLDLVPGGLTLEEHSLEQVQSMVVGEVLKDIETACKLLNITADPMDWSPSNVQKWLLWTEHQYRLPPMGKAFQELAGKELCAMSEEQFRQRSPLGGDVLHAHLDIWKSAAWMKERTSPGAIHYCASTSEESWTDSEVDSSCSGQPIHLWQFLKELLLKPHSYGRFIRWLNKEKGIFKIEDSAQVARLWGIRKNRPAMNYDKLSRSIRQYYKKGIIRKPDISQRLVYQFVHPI
The note with it: protein: recombinant; tags: N-terminal GST; dsDNA, one strand shown. The method, boiled down: as §1

The next assay concerns the target T10, ETV7 (Homo sapiens, UniProt Q9Y603 1-341).
T10 sequence: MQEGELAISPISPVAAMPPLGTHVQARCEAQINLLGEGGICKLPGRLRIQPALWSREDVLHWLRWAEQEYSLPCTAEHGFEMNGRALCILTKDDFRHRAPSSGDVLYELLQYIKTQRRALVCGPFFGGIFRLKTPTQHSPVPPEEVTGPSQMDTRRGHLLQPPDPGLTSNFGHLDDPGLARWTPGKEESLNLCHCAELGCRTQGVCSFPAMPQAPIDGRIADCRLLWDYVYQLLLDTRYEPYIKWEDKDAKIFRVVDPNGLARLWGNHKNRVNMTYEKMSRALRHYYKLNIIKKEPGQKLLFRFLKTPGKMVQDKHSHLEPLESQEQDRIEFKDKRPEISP
The note with it: protein: recombinant; tags: N-terminal GST; dsDNA, one strand shown. The method, boiled down: as §1

The next assay addresses T11, ELF5 (Homo sapiens, UniProt Q9UKW6-2 1-255).
T11 sequence: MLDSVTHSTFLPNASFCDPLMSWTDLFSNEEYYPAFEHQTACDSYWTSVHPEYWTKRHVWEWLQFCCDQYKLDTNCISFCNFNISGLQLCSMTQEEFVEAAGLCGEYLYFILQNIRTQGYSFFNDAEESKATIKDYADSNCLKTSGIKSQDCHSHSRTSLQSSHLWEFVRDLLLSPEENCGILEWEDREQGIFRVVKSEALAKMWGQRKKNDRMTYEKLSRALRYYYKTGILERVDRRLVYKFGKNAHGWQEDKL
Conditions: protein: recombinant; tags: N-terminal GST; dsDNA, one strand shown. The method, boiled down:
as §1

The target in another assay is T12, ETV3 (Homo sapiens, UniProt P41162-2 1-143).
T12 sequence: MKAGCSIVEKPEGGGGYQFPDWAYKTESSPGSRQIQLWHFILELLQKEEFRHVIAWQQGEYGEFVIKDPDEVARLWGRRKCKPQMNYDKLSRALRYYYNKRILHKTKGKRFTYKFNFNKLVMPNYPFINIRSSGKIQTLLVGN
The note with it: protein: recombinant; tags: N-terminal GST; dsDNA, one strand shown. The method, boiled down:
as §1

The target of the next assay is ETV6 (Homo sapiens, UniProt P41212 1-452). Conditions: protein: recombinant; tags: N-terminal GST; dsDNA, one strand shown. A digest of the protocol: as §1

Our source for the binding signal values is paper PMC7862700, “An all-to-all approach to the identification of sequence-specific readers for epigenetic DNA modifications on cytosine”.

Sequence of ETV1 (P50549 whole entry): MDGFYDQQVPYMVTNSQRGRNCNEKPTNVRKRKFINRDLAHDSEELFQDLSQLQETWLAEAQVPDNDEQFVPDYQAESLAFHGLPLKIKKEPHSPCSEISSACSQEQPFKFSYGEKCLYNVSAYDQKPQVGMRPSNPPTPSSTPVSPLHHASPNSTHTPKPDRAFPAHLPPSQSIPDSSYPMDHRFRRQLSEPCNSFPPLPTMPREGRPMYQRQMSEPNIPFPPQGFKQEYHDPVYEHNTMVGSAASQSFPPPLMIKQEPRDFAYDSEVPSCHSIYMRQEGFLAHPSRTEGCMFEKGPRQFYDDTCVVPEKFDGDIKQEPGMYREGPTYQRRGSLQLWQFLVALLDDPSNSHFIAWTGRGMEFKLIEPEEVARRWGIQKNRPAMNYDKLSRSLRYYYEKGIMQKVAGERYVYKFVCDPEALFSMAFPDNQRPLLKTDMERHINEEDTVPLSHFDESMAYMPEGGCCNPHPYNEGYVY
Sequence of CRX (O43186 whole entry): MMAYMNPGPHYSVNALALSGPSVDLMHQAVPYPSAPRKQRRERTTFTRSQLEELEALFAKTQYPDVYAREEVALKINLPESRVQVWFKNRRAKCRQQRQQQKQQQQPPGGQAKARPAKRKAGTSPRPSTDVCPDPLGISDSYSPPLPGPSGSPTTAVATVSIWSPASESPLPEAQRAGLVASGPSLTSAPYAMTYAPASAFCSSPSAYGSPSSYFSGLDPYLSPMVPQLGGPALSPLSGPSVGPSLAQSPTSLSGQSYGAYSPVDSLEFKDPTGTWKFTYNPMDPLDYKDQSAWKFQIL
Sequence of ETV5 (P41161 whole entry): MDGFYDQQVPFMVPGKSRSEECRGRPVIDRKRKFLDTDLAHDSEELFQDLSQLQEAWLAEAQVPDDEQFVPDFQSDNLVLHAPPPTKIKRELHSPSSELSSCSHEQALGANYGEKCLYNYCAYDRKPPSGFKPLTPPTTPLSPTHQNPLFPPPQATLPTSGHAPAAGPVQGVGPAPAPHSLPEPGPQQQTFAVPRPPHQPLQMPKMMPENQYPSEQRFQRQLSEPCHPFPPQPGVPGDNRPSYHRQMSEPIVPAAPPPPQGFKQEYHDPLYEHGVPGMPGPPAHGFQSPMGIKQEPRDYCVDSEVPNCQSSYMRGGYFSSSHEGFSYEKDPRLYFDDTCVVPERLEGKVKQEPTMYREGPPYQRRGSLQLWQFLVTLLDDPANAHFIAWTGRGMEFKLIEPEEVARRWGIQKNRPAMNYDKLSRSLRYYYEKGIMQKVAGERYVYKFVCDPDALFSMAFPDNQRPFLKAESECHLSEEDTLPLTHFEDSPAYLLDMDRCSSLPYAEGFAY
Sequence of ELF4 (Q99607 whole entry): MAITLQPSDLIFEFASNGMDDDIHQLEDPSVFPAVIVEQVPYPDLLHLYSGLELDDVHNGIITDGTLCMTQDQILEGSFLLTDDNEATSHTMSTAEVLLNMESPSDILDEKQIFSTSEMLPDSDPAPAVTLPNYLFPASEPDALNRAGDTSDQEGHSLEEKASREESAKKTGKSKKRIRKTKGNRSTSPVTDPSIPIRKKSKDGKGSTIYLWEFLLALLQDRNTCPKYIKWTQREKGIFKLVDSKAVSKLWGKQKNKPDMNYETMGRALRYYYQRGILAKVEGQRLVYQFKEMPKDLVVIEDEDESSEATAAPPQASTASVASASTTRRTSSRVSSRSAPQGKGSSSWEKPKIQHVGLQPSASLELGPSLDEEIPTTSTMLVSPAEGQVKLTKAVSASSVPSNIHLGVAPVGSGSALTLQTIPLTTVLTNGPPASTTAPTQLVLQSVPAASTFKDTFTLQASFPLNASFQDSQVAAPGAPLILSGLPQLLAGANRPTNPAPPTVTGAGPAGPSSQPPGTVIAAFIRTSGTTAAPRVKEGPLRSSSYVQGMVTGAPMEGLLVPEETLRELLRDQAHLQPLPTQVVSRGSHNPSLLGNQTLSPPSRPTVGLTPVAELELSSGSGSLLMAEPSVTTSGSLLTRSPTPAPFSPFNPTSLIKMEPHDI
Sequence of HSF1 (Q00613 whole entry): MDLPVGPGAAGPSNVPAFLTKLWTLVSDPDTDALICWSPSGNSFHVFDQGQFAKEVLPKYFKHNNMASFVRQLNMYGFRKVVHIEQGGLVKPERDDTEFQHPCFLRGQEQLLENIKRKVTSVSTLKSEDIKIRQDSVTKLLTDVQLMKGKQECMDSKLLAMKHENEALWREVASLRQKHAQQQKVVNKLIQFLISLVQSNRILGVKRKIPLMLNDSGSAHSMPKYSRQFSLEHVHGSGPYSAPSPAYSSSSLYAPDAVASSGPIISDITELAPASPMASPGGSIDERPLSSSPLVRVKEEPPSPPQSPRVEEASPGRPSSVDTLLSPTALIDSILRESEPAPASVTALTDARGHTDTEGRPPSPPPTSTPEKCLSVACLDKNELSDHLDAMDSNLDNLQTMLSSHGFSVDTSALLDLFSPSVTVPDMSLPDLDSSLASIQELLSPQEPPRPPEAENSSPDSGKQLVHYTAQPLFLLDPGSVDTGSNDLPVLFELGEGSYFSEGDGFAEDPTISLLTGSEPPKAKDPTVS
Sequence of ETV6 (P41212 whole entry): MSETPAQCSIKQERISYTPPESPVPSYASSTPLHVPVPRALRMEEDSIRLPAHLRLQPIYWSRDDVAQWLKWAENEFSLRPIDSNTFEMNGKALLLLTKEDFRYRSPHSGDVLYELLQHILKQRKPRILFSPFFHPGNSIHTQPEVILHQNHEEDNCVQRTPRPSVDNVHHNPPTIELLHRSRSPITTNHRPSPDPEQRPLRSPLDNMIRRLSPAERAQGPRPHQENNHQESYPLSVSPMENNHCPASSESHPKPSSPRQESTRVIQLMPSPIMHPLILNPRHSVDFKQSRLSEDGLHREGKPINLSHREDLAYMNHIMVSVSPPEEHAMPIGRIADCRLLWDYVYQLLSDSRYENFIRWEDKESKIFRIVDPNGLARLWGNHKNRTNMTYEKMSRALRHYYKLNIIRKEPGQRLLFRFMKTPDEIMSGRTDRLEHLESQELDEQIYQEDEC

As for GCCTCG, the binding signal with FEV is 1.25 fold enrichment (6-mer frequency, TF over GST control); with ETV5, 1.33 fold enrichment (6-mer frequency, TF over GST control); in the assay with HSF1, 1.31 fold enrichment (6-mer frequency, TF over GST control); in the assay with SPIC it was 1.07 fold enrichment (6-mer frequency, TF over GST control); with ELF4 it was 1.38 fold enrichment (6-mer frequency, TF over GST control); in the assay with ELK4 it was 1.32 fold enrichment (6-mer frequency, TF over GST control). The binding signal with ETV2 is 1.06 fold enrichment (6-mer frequency, TF over GST control); with ELF3, 1.33 fold enrichment (6-mer frequency, TF over GST control); with CRX it was 1.08 fold enrichment (6-mer frequency, TF over GST control); with ETV1 it was 1.26 fold enrichment (6-mer frequency, TF over GST control); in the assay with ERF, 1.14 fold enrichment (6-mer frequency, TF over GST control); with ETV3L, 1.28 fold enrichment (6-mer frequency, TF over GST control). Moreover, the binding signal is 1.31 fold enrichment (6-mer frequency, TF over GST control) in the assay with ETS2; 1.19 fold enrichment (6-mer frequency, TF over GST control) with SPDEF; 1.26 fold enrichment (6-mer frequency, TF over GST control) with ETV7; 1.23 fold enrichment (6-mer frequency, TF over GST control) in the assay with ELF5; 1.28 fold enrichment (6-mer frequency, TF over GST control) with ETV3; 1.37 fold enrichment (6-mer frequency, TF over GST control) with ETV6.
